According to the supplement of paper PMC11732987, “Enantioselective OTUD7B fragment discovery through chemoproteomics screening and high-throughput optimisation” (Communications Chemistry, 2025):
Values without a mark were called inactive.

Legend:
Assay in all cases: log2 ratio of Biotin-Ahx-Ub-VS probe labelling (fragment/DMSO); higher = less target engagement (more negative = stronger competition), active = hit call of the paper (q ≤ 0.05, log2 ratio ≤ -1)
Conditions in all cases: compound concentration: 200 uM; treatment time: 3 h
[1] = biological target: T1, OTUD6B (UniProt Q8N6M0)
T1 sequence (whole entry): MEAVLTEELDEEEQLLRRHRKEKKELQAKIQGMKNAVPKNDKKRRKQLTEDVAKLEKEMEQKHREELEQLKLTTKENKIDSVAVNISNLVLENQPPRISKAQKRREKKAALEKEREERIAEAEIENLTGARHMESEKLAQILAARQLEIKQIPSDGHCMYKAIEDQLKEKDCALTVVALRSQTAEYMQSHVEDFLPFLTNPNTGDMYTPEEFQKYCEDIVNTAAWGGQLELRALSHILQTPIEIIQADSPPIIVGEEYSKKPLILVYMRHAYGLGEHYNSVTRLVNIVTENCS
Outline: (§1)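 Triplicate samples of HEK293T lysate, 495 µg each, received fragment at 200 µM or vehicle for 3 h, followed by Biotin-Ahx-Ub-VS (0.5 µM final) for 1 h. After NeutrAvidin enrichment of labelled DUBs and LysC/trypsin digestion, peptides were run by diaPASEF LC-MS/MS. The values are average log2 fragment/vehicle ratios from global-median-normalised Spectronaut label-free quantities, tested by unpaired t-test on proteins having ≥2 unique peptides.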

[2] = biological target: T2, OTUD7B (UniProt Q6GQQ9)
T2 sequence (whole entry): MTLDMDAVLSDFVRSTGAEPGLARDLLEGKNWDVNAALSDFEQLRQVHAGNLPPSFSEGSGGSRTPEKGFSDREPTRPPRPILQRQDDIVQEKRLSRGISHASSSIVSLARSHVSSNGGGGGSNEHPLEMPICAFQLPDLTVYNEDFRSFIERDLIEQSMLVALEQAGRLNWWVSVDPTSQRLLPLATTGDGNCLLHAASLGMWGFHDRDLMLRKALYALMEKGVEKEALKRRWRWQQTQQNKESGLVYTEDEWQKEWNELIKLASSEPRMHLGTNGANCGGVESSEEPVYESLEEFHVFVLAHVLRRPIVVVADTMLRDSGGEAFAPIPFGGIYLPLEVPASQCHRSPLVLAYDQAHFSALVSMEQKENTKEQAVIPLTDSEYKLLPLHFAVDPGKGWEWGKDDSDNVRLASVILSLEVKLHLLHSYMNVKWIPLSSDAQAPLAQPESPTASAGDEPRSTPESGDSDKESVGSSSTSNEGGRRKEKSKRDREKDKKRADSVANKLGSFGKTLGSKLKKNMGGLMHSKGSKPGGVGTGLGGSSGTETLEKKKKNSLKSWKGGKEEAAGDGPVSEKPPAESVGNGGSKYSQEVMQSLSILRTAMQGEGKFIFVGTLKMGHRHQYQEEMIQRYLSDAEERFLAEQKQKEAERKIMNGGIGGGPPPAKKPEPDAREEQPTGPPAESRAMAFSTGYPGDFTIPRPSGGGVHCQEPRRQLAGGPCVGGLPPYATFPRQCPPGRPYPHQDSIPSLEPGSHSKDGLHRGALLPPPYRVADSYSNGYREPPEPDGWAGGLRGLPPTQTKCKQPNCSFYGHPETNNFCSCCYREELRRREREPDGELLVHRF
Outline: as §1

[3] = biological target: PRPF8 (UniProt Q6P2Q9)
Outline: as §1

[4] = biological target: T3, PSMD7 (UniProt P51665)
T3 sequence (whole entry): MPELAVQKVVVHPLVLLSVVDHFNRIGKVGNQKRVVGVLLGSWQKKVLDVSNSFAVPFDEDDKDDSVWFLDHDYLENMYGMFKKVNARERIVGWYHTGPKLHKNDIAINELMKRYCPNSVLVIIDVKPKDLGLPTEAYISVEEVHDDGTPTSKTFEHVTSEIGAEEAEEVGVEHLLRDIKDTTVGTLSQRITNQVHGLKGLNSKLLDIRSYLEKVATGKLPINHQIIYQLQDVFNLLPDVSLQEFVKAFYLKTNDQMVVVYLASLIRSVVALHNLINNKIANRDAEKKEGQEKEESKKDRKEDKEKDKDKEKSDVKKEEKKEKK
Outline: as §1

[5] = biological target: UCHL1 (UniProt P09936)
Outline: as §1

[6] = biological target: T4, UCHL3 (UniProt P15374)
T4 sequence (whole entry): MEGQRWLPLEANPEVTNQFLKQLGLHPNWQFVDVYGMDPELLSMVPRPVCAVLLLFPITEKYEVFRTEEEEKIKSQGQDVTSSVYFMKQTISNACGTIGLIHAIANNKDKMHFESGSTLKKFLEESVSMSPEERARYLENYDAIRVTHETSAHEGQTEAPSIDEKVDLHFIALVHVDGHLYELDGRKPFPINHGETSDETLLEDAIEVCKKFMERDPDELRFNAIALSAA
Outline: as §1

[7] = biological target: T5, UCHL5 (UniProt Q9Y5K5)
T5 sequence (whole entry): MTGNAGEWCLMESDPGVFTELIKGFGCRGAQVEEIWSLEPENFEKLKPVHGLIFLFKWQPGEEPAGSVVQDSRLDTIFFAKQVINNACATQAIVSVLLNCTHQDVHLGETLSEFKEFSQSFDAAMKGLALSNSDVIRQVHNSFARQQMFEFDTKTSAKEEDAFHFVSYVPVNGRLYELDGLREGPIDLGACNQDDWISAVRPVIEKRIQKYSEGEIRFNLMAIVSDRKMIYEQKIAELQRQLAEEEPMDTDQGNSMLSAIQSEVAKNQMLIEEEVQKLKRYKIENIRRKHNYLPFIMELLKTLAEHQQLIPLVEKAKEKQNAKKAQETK
Outline: as §1

[8] = biological target: USP10 (UniProt Q14694)
Outline: as §1

[9] = biological target: T6, USP15 (UniProt Q9Y4E8)
T6 sequence (whole entry): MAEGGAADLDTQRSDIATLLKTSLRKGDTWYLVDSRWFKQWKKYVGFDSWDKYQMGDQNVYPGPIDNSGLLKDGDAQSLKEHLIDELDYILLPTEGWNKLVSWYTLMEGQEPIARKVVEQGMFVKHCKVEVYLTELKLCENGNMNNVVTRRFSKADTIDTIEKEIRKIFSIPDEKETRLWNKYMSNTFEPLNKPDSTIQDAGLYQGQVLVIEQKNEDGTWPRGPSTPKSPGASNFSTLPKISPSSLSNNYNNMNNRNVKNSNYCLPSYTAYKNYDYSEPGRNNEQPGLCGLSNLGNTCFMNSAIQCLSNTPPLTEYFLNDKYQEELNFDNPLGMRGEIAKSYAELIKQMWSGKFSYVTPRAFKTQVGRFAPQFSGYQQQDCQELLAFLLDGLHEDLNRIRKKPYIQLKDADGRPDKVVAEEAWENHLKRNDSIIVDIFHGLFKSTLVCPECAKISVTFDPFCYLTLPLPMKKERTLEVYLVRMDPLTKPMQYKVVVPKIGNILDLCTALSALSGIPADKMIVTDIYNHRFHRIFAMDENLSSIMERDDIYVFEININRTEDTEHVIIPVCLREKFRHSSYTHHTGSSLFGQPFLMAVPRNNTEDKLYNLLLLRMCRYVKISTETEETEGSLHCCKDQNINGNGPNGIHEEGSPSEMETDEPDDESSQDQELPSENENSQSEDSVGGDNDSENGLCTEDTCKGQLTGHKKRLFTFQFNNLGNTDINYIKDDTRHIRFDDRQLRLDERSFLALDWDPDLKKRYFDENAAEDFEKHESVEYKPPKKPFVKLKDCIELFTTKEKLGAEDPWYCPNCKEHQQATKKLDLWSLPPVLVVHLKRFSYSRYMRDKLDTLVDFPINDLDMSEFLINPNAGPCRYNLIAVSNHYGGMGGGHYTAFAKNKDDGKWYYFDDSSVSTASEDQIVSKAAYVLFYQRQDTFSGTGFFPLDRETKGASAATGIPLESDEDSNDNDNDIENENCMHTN
Outline: as §1

[10] = biological target: USP16 (UniProt Q9Y5T5)
Outline: as §1

Sequence of UCHL1 (P09936 whole entry, looked up): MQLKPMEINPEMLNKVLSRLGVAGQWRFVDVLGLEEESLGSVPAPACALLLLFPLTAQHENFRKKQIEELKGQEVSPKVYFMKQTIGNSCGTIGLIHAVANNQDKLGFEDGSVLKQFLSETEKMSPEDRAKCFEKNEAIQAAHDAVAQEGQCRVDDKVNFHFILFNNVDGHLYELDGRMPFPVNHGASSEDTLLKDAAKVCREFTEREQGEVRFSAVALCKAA
Sequence of USP10 (Q14694 whole entry): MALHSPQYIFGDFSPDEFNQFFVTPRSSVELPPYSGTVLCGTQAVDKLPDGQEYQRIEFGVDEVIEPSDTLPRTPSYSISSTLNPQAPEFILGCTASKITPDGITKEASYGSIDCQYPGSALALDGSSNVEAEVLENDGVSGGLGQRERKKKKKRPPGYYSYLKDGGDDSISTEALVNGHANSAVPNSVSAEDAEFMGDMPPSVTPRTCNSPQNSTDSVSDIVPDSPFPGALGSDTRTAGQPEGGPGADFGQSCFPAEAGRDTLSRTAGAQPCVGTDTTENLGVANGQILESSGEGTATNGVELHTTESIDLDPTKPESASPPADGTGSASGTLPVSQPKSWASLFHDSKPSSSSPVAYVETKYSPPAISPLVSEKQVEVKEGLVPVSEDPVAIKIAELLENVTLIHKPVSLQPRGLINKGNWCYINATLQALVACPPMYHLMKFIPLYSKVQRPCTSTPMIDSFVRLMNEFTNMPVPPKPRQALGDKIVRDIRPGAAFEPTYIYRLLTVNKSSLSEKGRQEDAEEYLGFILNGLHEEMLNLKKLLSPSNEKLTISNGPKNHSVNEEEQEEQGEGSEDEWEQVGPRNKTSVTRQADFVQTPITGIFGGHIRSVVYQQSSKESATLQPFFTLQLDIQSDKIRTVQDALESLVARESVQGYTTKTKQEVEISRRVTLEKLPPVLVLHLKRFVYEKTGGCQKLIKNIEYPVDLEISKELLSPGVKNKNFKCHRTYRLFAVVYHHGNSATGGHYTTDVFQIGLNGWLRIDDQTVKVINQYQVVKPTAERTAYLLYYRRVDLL
Sequence of USP16 (Q9Y5T5 whole entry, looked up): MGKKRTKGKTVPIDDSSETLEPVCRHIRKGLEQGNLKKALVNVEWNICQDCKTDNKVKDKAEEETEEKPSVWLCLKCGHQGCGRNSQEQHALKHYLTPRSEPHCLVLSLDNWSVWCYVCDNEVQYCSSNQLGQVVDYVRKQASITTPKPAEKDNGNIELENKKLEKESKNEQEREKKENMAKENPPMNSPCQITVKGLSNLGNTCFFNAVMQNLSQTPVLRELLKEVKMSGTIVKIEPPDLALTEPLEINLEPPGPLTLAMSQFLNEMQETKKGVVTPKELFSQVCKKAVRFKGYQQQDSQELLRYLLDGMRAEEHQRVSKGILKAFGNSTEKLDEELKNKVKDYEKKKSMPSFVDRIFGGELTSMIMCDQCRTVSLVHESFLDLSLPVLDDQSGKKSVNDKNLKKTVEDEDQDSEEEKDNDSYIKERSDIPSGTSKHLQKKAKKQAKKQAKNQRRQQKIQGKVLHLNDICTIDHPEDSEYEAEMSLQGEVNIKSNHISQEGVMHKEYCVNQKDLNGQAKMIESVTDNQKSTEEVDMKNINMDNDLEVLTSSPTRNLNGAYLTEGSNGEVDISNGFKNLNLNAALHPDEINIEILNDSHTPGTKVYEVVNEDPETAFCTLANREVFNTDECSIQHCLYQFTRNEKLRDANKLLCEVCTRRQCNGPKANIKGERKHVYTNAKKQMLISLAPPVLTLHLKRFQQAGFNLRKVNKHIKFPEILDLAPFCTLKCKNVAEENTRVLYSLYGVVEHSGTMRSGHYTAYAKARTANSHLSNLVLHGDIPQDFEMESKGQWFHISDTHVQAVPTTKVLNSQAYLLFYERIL

SMILES | log2 ratio of Biotin-Ahx-Ub-VS probe labelling [1] | log2 ratio of Biotin-Ahx-Ub-VS probe labelling [2] | log2 ratio of Biotin-Ahx-Ub-VS probe labelling [3] | log2 ratio of Biotin-Ahx-Ub-VS probe labelling [4] | log2 ratio of Biotin-Ahx-Ub-VS probe labelling [5] | log2 ratio of Biotin-Ahx-Ub-VS probe labelling [6] | log2 ratio of Biotin-Ahx-Ub-VS probe labelling [7] | log2 ratio of Biotin-Ahx-Ub-VS probe labelling [8] | log2 ratio of Biotin-Ahx-Ub-VS probe labelling [9] | log2 ratio of Biotin-Ahx-Ub-VS probe labelling [10]
O=C(CCl)NC1CCC2(CC1)OCCO2 | -0.272 | -0.893 | -0.267 | -0.147 | -1.25 (active) | -0.0419 | -0.477 | -0.165 | -0.308 | -0.00437
CC(=O)C1CCCCN1C(=O)CCl (stereo not given) | 0.00453 | -0.279 | 0.0549 | 0.203 | -1.44 (active) | 0.181 | -0.0871 | -0.0595 | -0.162 | -0.109
Cc1nc(CNC(=O)CCl)c2ccccn12.Cl | -0.000255 | -0.458 | -0.14 | -0.132 | -1.12 (active) | -0.319 | -0.224 | -0.121 | -0.398 | -0.0983
O=C(CCl)N1CCCC2CCCCC21 (stereo not given) | 0.111 | -0.246 | 0.0617 | -0.09 | -1.06 (active) | 0.0783 | -0.193 | -0.167 | -0.1 | -0.257
Cl.O=C(CCl)N1CCN(Cc2ccccc2)CC1 | -0.117 | -0.1 | -0.0463 | -0.259 | -0.902 | 0.47 | -0.282 | -0.119 | -0.171 | -0.587
O=C(CCl)N[C@H]1CC[C@@H](CO)CC1 | -0.662 | -1.44 (active) | -0.24 | -0.201 | -2.47 (active) | -0.884 | -0.9 | -0.226 | -0.938 | -0.292
Cc1cccc(NC(=O)[C@@H]2CCCN2C(=O)CCl)n1 | -0.319 | -0.29 | -0.0295 | -0.254 | -1.67 (active) | -0.737 | -0.436 | -0.09 | -0.215 | -0.0941
COc1cc(Cl)c(C)cc1NC(=O)CCl | -0.418 | -0.345 | -0.193 | -0.352 | -1.57 (active) | 0.146 | -0.348 | -0.183 | -0.24 | -0.634
Cl.O=C(CCl)NCc1cc2c(nc1O)CCCC2 | -0.123 | -0.66 | -0.141 | -0.244 | -1.64 (active) | 0.175 | -0.407 | -0.083 | -0.148 | -0.389
O=C(CCl)Nc1cccc2ncccc12 | -0.0779 | -1 (active) | -0.308 | -0.0733 | -1.25 (active) | 0.101 | -0.321 | 0.0543 | -0.178 | 0.52
CNC(=O)C1CCN(C(=O)CCl)CC1 | -0.163 | -0.121 | -0.218 | 0.12 | -0.544 | 0.53 | -0.0712 | -0.383 | -0.0196 | 0.31
CCc1c[nH]c(CNC(=O)CCl)n1.Cl | -0.246 | -0.369 | 0.073 | -0.469 | -1.33 (active) | 0.0893 | -0.335 | -0.218 | -0.538 | -0.0099
Cc1cc(CC(C)NC(=O)CCl)n[nH]1 (stereo not given) | -0.0562 | -0.54 | -0.109 | -0.276 | -0.533 | -0.222 | -0.292 | -0.0255 | -0.325 | 0.186
CCN(C(=O)CCl)C1CCS(=O)(=O)C1 (stereo not given) | -0.144 | -0.284 | -0.167 | -0.00588 | -1.26 (active) | 0.365 | -0.0522 | -0.169 | -0.218 | -0.707
